Assay outcomes from PubChem.
D2 ag-1 = activates the human D2 dopamine receptor; P14416; DiscoveRx PathHunter D2 beta-arrestin, luminescence, 90 min; 100% = 57 uM dopamine signal; activation, % (no concentration beside the values); 360,000 tested, 0.084% active; in the data active = activation above about 40%; inconclusive = between about 15% and that limit
Target sequence (P14416 whole entry, looked up): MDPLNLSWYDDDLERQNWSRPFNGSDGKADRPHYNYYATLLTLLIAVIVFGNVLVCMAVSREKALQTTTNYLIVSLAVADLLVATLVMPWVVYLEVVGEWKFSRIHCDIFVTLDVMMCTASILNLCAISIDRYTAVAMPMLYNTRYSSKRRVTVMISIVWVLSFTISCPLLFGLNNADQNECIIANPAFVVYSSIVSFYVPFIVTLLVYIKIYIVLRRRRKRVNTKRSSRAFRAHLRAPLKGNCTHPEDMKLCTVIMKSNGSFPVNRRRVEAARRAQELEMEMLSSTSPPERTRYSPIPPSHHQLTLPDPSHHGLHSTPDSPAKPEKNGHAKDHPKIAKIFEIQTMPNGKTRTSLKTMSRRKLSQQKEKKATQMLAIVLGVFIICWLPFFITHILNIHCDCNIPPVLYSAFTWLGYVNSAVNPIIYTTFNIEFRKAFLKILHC
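Agonist mode: compounds alone added to overnight-plated D2 PathHunter cells for 90 min at 37 C, with 57 uM final dopamine (EC100) defining full response. Beta-arrestin recruitment detected by chemiluminescent reagent, read after 1 h at ambient temperature.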
D2 PAM-1 = human D2 receptor positive allosteric modulation; DiscoveRx D2 beta-arrestin cells, luminescence, 90 min; 100% = 57 uM dopamine signal; 360,000 tested, 0.23% active; AID 624464; potentiation, % (concentration not given with the values); in the data active = potentiation above about 50%; inconclusive = mostly about 30% to 49%
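PathHunter beta-arrestin assay in DiscoveRx D2 cells. Compounds were added with an EC20 of dopamine (50 nM final) for 90 min at 37 deg C. Luminescence was read 1 h after detection reagent, with 57 uM dopamine as the EC100 control.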
D2 PAM-2 = positive allosteric modulators of human D2 dopamine receptor; P14416; HEK293 T-REx D2, calcium flux, EC20 dopamine potentiation; potentiation, % at 10 µM; 340,000 tested, 0.34% active; AID 485347;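 active = potentiation over 3 SD above the plate norm, cut at about 30% in these data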; note: 0% is about no effect
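Calcium flux readout, no-wash dye, 1 read/s. Inducible HEK293 Trex D2 line, overnight 30 C. Compound alone 180 s (agonist flags), then EC20 dopamine, another 180 s to score potentiation.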
D2 antag = D2 dopamine receptor (human) antagonism; HEK293 TREx D2 cells, calcium flux, dopamine EC80; inhibition, % at 10 µM; 340,000 tested, 2% active; P14416; in the data active = inhibition above about 30%; inactive = below that, where a call was filed; note: 0% is about no effect
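Cells plated overnight at 30 C with tetracycline; no-wash calcium dye, 30–90 min RT; 10 s baseline; compound pinned; 180 s read; EC80 dopamine added; another 180 s read.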
D2 ag-2 = agonists of human D2 dopamine receptor; P14416; HEK293 T-REx D2 cells, calcium flux agonist mode; activation, % at 2 µM; 340,000 tested, 0.53% active; AID 485358;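 active = activation over 3 SD above normal in the single-dose calcium agonist read, cut at about 30% in these data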; note: 0% is about no effect
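In this primary screen, compounds producing a positive calcium signal within 180 s of addition to tetracycline-induced, force-coupled HEK293 Trex D2 cells are flagged; cells are dye-loaded with a no-wash calcium kit beforehand.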
Active calls of the source: *; ? = inconclusive; . = no result given. A selection: hits, their analogues and other compounds. The true share with any hit is near 2.4%.

SMILES	D2 ag-1	D2 PAM-1	D2 PAM-2	D2 antag	D2 ag-2
COC(=O)CC1COc2ccccc2N1C(=O)c1ccc(C(C)(C)C)cc1 (configuration not stated)	?	59*	-18	7	33*
C=CCn1c(SCC(=O)c2cccs2)nc2sc(C)c(C)c2c1=O	-1	19	.	.	.
Cc1ccc(CN2CCC(C(=O)NCCC(C)C)CC2)o1	-2	-30	-4	30*	0
Cc1ccc(Cl)cc1N1CCN(C(=O)CSc2nnc3n2C(C)(C)Cc2ccccc2-3)CC1	2	6	31*	-12	0
Cc1ccc(OC(=O)COc2ccccc2C)cc1	-1	2	7	-15	-1
C1=C(c2ccccc2)CCN(c2ncnc3nc[nH]c23)C1	2	-3	4	-13	0
O=C(Cc1ccccc1)c1c[nH]c(C(=O)O)c1	-5	-2	-1	8	0
O=C(NCCN1CCN(c2ccccc2)CC1)c1cccn2c(=O)c3ccccc3nc12	-4	-27	7	18	6
CN(C(=O)N1CCN(c2ccccn2)CC1)c1ccccc1	1	8	-12	39*	0
CC1=C(C(=O)OCCOc2ccccc2)C(c2coc3ccccc3c2=O)C2=C(CCCC2=O)N1 (configuration not stated)	-1	-3	43*	-21	1
COc1ccc(-c2cc(=O)oc3c4c(ccc23)OCN(Cc2ccccc2)C4)cc1	.	.	-12	.	.
CSCCC(NS(=O)(=O)c1ccccc1F)C(=O)N1CCCCCC1 (configuration not stated)	4	-6	20	44*	0
Cc1onc(-c2ccccc2)c1C(=O)Nc1nnc(COc2ccc(Cl)cc2)s1	0	?	.	39*	1
O=C(Nc1ccccc1-c1ccccc1)NC1CC2CCCC(C1)N2CCc1ccccc1 (configuration not stated)	-5	-10	-18	8	0
O=C(OCc1nc2ccccc2s1)c1ccc(Br)s1	-2	2	3	32*	1
CCCC(=O)Nc1ccc2oc(-c3cncc(Br)c3)nc2c1	-1	-3	8	39*	0
COc1ccccc1C=Cc1ccnc2ccccc12	0	-12	.	.	.
O=C(O)CC(NC(=O)C12CC3CC(CC(C3)C1)C2)c1cc([N+](=O)[O-])ccc1Cl (configuration not stated)	-4	3	10	72*	-2
CC(C)CCOC(=O)C1C2C=CC3(CN(Cc4cccs4)C(=O)C13)O2 (configuration not stated)	2	-2	0	33*	-1
COc1cc(C(=O)NCCc2ccc(S(=O)(=O)N3CCCC3)cc2)cc(OC)c1OC	-19	-7	-29	58*	0
CCn1c(C(=O)N2CCC(C(=O)N3CCN(c4cc(C)ccc4C)CC3)CC2)cc2sccc21	.	.	-2	.	0
CCC(C(=O)Nc1cc(C)ccc1OC)n1nnc(C(=O)OC)c1C(=O)OC (configuration not stated)	.	.	-2	.	-1
COc1ccc(/C(N)=N/OC(=O)c2ccc3c(c2)OCO3)cc1OC	12	84*	1	-10	0
CC(=O)Nc1sc(N/N=C\c2ccc(O)cc2)nc1-c1cccs1	7	14	13	-17	-1
Cc1ccc(C)c(Cn2c(=O)n(CCCCC(=O)NCc3ccc4c(c3)OCO4)c(=O)c3ccccc32)c1	.	.	.	.	1
SMILES	D2 ag-1	D2 PAM-1	D2 PAM-2	D2 antag	D2 ag-2
CCN(CC)S(=O)(=O)c1ccc2c(c1)N(CC(=O)Nc1cccc(C#N)c1)C(=O)CO2	.	.	-4	.	-1
Cc1ccc(C(=O)N/N=C\C=C\c2ccccc2[N+](=O)[O-])cn1	-3	-4	-31	47*	2
CN(C)C=Nc1c(Br)cc(Br)c2nonc12	0	1	-8	2	63*
CCN(CC)CCNC(=O)c1cc(Nc2ccc(OC)c(OC)c2)nc2ccccc12	0	-23	12	43*	0
CC(=O)c1c(-c2ccc(Cl)cc2Cl)noc1C	-19	-8	-11	30*	0
CN(C)C(CNC(=O)c1ccc(C(=O)c2ccccc2)cc1)c1ccccc1 (configuration not stated)	-6	-13	-18	-9	0
N#Cc1c2c(c(NCc3ccco3)n3c1nc1ccccc13)CCC2	-2	-2	4	0	0
COc1ccc(-c2[nH]ncc2CN2CCCC(C(=O)c3ccc(OC)cc3OC)C2)cc1 (configuration not stated)	-4	-15	-15	1	0
CC(=O)NC(c1cc(Cl)c2cccnc2c1O)C(C)C (configuration not stated)	.	.	-14	-7	0
COc1ccc(N2CCN(C(CNC(=O)c3ccc(C)cc3)c3ccc4c(c3)OCO4)CC2)cc1 (configuration not stated)	.	.	-15	.	0
Cc1cc(C)cc(NC(=O)NCC(O)COc2ccc([N+](=O)[O-])cc2)c1 (configuration not stated)	-1	-11	-19	38*	-2
COCCCNC(=O)c1c[nH]c2ccc(S(=O)(=O)N3CCc4ccccc43)cc2c1=O	7	7	38*	-8	0
CSc1nc(N2CCN(Cc3ccc4c(c3)OCO4)CC2)c2ccccc2n1	1	-10	-21	38*	0
Cc1onc(-c2ccc(Cl)cc2Cl)c1C(=O)/C=C/N(C)C	-4	-13	-1	16	0
CCC(=O)N1c2ccccc2CC1C(=O)NCCc1ccc(OC)c(OC)c1 (configuration not stated)	.	.	4	.	1
O=C(CSc1nnc(COc2ccc(F)cc2)o1)N1CCCCC1	-3	1	-15	97*	0
CCOCCCNC(=O)c1c(NC(=O)c2cc(=O)c3cc(C)c(C)cc3o2)sc2c1CCC2	.	.	12	.	-1
Cc1ccc(NC(=O)C2CCC(N3C(=O)C4CCCCC4C3=O)CC2)cc1 (configuration not stated)	-4	-6	-11	43*	0
COc1cccc(C(=O)NNC(=O)c2ccccc2)c1	2	-3	6	2	0
CCN1CCN(C(=O)c2ccc3c(c2)N(Cc2ccccc2)C(=O)c2ccccc2S3(=O)=O)CC1	-2	-13	-23	40*	0
N#C/C(=C\c1c(N2CCOCC2)nc2ccccn2c1=O)C(=O)NC1CCS(=O)(=O)C1 (configuration not stated)	-3	-9	12	38*	-1
CCN(CC)c1ccc2cc(-c3nc4ccccc4[nH]3)c(=O)oc2c1	5	17	-14	76*	104*
CC(NC(=O)c1cccc(S(=O)(=O)N2CCN(Cc3ccccc3)CC2)c1)c1ccc(Cl)cc1 (configuration not stated)	-1	-8	-4	36*	1
O=C(COC(=O)COc1ccccc1)NC12CC3CC(CC(C3)C1)C2	-2	-4	19	34*	0
Cc1nc2c(-c3ccccc3)c(C)nn2c(C)c1CCC(=O)N1CCOCC1	0	-4	32*	-1	0
